Assay outcomes deposited in PubChem BioAssay by National Center for Advancing Translational Sciences (NCATS).
MCF10A rerep: A quantitative high throughput screen for small molecules that induce DNA re-replication in MCF 10a normal breast cells; MCF 10A DNA re-replication, Hoechst nuclear intensity, 48 h; Potency, µM (highest dose often 46.1 µM), inactives show at the highest dose activity, positive = re-replication, hits mostly activators; 2.9% of 350,000 active; AID 624296, 2012; further: potency means the concentration at half of the fitted maximal effect; % of control where 0% means no effect; nearly all actives have a fitted effect of over 50% in size
SW480 rereplic: A quantitative high throughput screen for small molecules that induce DNA re-replication in SW480 colon adenocarcinoma cells; SW480 DNA re-replication, Hoechst DNA content imaging, 48 h; Potency, µM (highest dose often 46.1 µM), for the others: at the top dose re-replication activation, actives largely listed as activators; 1.8% of 340,000 active; further: potency means the concentration at half of the fitted maximal effect; % of control where 0% means no effect; nearly all actives have a fitted effect of over 55% in size
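Cells (250 per well) received 23 nL compound or DMSO by pin tool and were kept 48 hr at 37 C, 5% CO2. Nuclei were then stained with Hoechst for 40 min and scanned for DNA content.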
KB-3-1 cytotox: qHTS assay for MDR1-selective chemotherapeutics: Primary screen using the parental adenocarcinoma cell KB-3-1; KB-3-1 viability, CellTiter-Glo ATP luminescence, 72 h; Potency, µM (top dose mostly 46.1 µM), hits mostly cytotoxic; 1.4% of 400,000 active; AID 1347075, 2019; further: potency means the concentration at half of the fitted maximal effect; on the % scale 0 is the no-effect control and ±100 the full control effect; nearly all actives have a fitted effect of over 60% in size
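Multi-concentration cytotoxicity screen in KB-3-1 cells grown in DMEM lacking phenol red with 10% FBS. After 72 h at 37 °C with compound, ATP-dependent luminescence was recorded.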
IL-1B inflam inh: qHTS for Inhibitors of Inflammasome Signaling: IL-1-beta AlphaLISA Primary Screen | 4.7% of 360,000 active | AID 743279, 2014 | activity change, % at 57.5 µM | THP-1 LPS/ATP IL-1B secretion, AlphaLISA, 16 h; hits give low values; in the data active means activity change below about -50%; inconclusive means mostly about -30% to -49%; further: on the % scale 0 is the no-effect control and ±100 the full control effect
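Secreted IL-1B measured by AlphaLISA bead assay after 16 h compound exposure of THP-1 cells; compounds (final up to 57.5 uM) added 1 h before LPS (250 ng/mL) and ATP (1.25 mM) stimulation; lower signal means less secretion.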
KB-V1 MDR tox: qHTS assay for MDR1-selective chemotherapeutics: Primary screen using the drug-selected MDR subline cells KB-V1 | KB-V1 MDR cells viability, CellTiter-Glo, 72 h | Potency, µM (titrated, usually from 46.1 µM), actives largely listed as cytotoxic | 3.4% of 400,000 active | AID 1347076, 2019; further: potency means the concentration at half of the fitted maximal effect; on the % scale 0 is the no-effect control and ±100 the full control effect; nearly all actives have a fitted effect of over 60% in size
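Following 72 h at 37 degrees C with compound, KB-V1 cell viability was read by CellTiter-Glo luminescence, medium being phenol-red-free DMEM plus 10% FBS; concentration-response parameters came from normalized, curve-fitted qHTS data.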
Active calls of the source: *; i = inactive; ? = inconclusive; / = not tested or not shown; ! = not active in a repeat; [ ] = remark or other dose. An excerpt weighted towards active compounds, which were near 9.9% of everything screened. Unless noted, the call rests on the fitted dose curve; in most records, active means well fitted curve in the direction sought with a large enough effect; inconclusive means small, poorly fitted or top-dose-only effect, or another doubt; inactive means no such curve, though single readings can be large; an effect the other way counts as inactive or inconclusive.

SMILES | MCF10A rerep | SW480 rereplic | KB-3-1 cytotox | IL-1B inflam inh | KB-V1 MDR tox
CC1(C)CC(=O)C2=C(C1)NC(=O)NC2c1ccccc1 (stereo not given) | 8% | -1% | i | -22 | i
COC1=CC(=O)C(OC)=C(OC)C1=O | ? | 19% | ? | -102* | ?
Cc1ccc(NC(=O)Cn2nc(C(F)(F)F)c3c2CCCC3)cc1 | / | / | ? | / | i
O=C(C=Cc1ccccn1)c1ccccc1 | 3.3µM* | ? | ? | -98* | i
CCN(CC)CCNC(=O)c1c(O)c2cccc3c2n(c1=O)CCC3 | 21% | ? | i | 6 | 0.73µM*
CC(=O)N1CCC2(CC1)CC(=O)c1cc(Cl)ccc1O2 | 1% | 2.3µM* | i | 16 | i
CC(=O)c1ccc(NC(=O)Cn2ncc3c(C)n(Cc4ccc(F)cc4)c(C)c3c2=O)cc1 | / | / | i | / | i
O=C(c1ccco1)N1CCN(C(=O)c2sccc2-c2ccccc2)CC1 | 12% | 12% | i | 7 | 12µM*
CCCCCC(=O)Nc1ccc(C2C(=O)c3ccccc3C2=O)cc1 | -13% | 0% | i | 6 | i
COC(=O)CSc1ncc2c(n1)-c1ccccc1N(Cc1ccc(Cl)cc1)S2(=O)=O | / | / | i | / | i
O=C(c1cccn1-c1nnc(N2CCCCC2)s1)N1CCN(c2ccccc2)CC1 | / | / | i | / | i
O=C(NCCN1CCOCC1)C(=O)NCC1OCCCN1S(=O)(=O)c1cc(F)ccc1F (stereo not given) | -13% | 3% | i | -11 | i
COc1cccc(-c2cc(C(=O)Nc3cc(Cl)ccc3O)on2)c1 | / | / | i | / | i
Cc1ccc(C(=O)OC(C)C(=O)c2cc(C)c(C)cc2C)o1 (stereo not given) | 3% | -1% | i | 18 | i
C[C@@H]1Cc2c(O)c(O)cc(O)c2C(=O)O1 | -2% | -81% | i | 45 | i
COc1cc(S(=O)(=O)N2CCN3CCCC3C2)ccc1-n1cnnn1 (stereo not given) | -2% | 1% | i | 0 | i
C/C(=N\Nc1nc(C)c(C)s1)c1ccc([N+](=O)[O-])cc1 | ? | 5% | ? | -88* | ?
Nc1c(-c2cccc(Cl)c2)cnn1-c1ccccc1 | 7% | -2% | i | -2 | i
O=C(Nc1ccc(S(=O)(=O)N2CCCCC2)cc1)c1ccc(CN2CCOCC2)cc1 | ? | -4% | 7.3µM* | -30 | 2.1µM*
CC(C)[C@H](NC(=O)OC(C)(C)C)c1nnc(SCc2cccc(F)c2)o1 | 11% | ? | i | 12 | 13µM*
Cc1ccc(OCC(=O)Nc2oc(-c3ccccc3)c(-c3ccccc3)c2C#N)cc1 | 16µM* | -1% | i | 0 | i
Cc1cc(C)c2c(N)c(C(=O)N/N=C/c3cccs3)sc2n1 | 18µM* | ? | ? | / | i
O=C(NC(=C(Cl)Cl)S(=O)(=O)c1ccc(Cl)cc1)c1ccccc1 | ? | ? | i | -93* | ?
CN1CCc2c(sc(NC(=O)c3ccco3)c2C(N)=O)C1 | -1% | -5% | i | 0 | i
COc1ccc(NC(=O)C(=O)NCC2CCCN2S(=O)(=O)c2ccc(C)cc2)cc1 (stereo not given) | ? | ? | 0.15µM* | 58 | 0.23µM*
SMILES | MCF10A rerep | SW480 rereplic | KB-3-1 cytotox | IL-1B inflam inh | KB-V1 MDR tox
CN(C)c1ccc(-c2c(-c3ccc4c(c3)OCO4)noc2-c2ccsc2)cn1 | ? | ? | ? | -9 | 10µM*!
Cn1c(=O)c2c(nc(SCCN3CCOCC3)n2Cc2cccc3ccccc23)n(C)c1=O | -2% | 0% | i | -1 | 4.1µM*
Cc1ccc(C(=O)N/C(=C\c2ccc(-c3cccc([N+](=O)[O-])c3)o2)C(=O)NCCCN(C)C)cc1 | 1% | 0% | ? | -68* | i
Cc1oc(-c2ccccc2F)nc1CSCC(=O)NC1CCCC1 | 8% | 2% | i | -1 | ?
Cc1nnc(SCCn2c(N3CC(C)CC(C)C3)nc3c2c(=O)n(C)c(=O)n3C)s1 (stereo not given) | 4% | 0% | i | 5 | 21µM*
CCOC(=O)C1(Cc2cccc(OC)c2)CCN(Cc2cccc(OCC)c2O)CC1 | 3% | 11% | i | -90* | i
Cc1ccc(N(CC(=O)NC2CCCC2)C(=O)CCC(=O)Nc2nccs2)c(C)c1 | 0% | -4% | i | -54* | ?
O=C1Cc2ccccc2C(=O)N1Cc1cccc(Cl)c1 | -5% | -5% | i | 1 | i
Cc1ccccc1OCCn1cc(C(=O)c2ccco2)c2ccccc21 | / | / | i | / | i
COc1ccc(NC(=O)c2sc3nc(C)cc(C)c3c2N)cc1 | ? | ? | i | 0 | i
CCn1c(SCC(=O)O)nnc1-c1ccc2[nH]c(C)c(C)c2c1 | ? | 2% | i | -7 | i
COc1ccc(Br)cc1CNC(=O)CCc1nc(-c2ccc(C)cc2)no1 | 0% | -2% | i | 6 | ?
O=C(/C=C/c1ccc([N+](=O)[O-])cc1)OCC(=O)N1CCOCC1 | 18µM* | 1% | / | -1 | /
COC(=O)c1n[nH]n(-c2ccccc2)c1=O | / | / | i | / | i
O=C(CSc1nc2ccccc2o1)N1N=C(c2cccs2)CC1c1ccc(F)cc1 (stereo not given) | 12% | -2% | i | 15 | i
Cc1cc(-c2onc3ccc(Cl)cc23)ccc1O | ? | 5% | i | ? | i
COc1ccc(-c2ccc(CN3C(C)C(=O)N(Cc4cn(CCC5OCCO5)nn4)CCS3(=O)=O)cc2)cc1OC (stereo not given) | / | / | i | 20 | i
CCC(=O)c1ccc(OCCn2cnc3ccccc32)cc1 | -4% | -2% | i | -1 | 21µM*
Cc1cccc2sc(N(CCCN(C)C)C(=O)CCc3ccccc3)nc12 | ? | ? | ? | -18 | 16µM*
C[C@@H]1CC=C[C@H]2[C@H]1C(=O)N(Cc1ccccc1)[C@H]2c1ccc2ccccc2c1 | ? | -14%[9.22 µM] | i | 15 | i
Cc1ccc(Cn2c(C(=O)Nc3ccc(Cl)cc3)cc3sccc32)cc1 | / | / | i | / | i
Cc1ccc2cc(C)c(SCC(=O)Nc3cc(C)on3)nc2c1 | 4% | 10% | i | -1 | i
